Compound activity deposited in PubChem by several laboratories.
KKLEB tox: reduces viability of KKLEB cystic fibrosis airway cells | KKLEB CF airway cells viability, ATPlite luminescence, overnight; hits give low values; cells stimulated with P. aeruginosa culture filtrate | activity change (cytotoxicity), % at 5 µM | 0.36% of 360,000 active | AID 602141;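 active = corrected activity change at or below -50% at 5 µM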
Shn3 inh set2: inhibitors of Schnurri-3 3'UTR reporter in osteoblasts | 0.52% of 360,000 active | Clone20 osteoblast Shn3 3'UTR firefly luciferase, 24 h | inhibition, % at 12.5 µM;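 active = mean inhibition of at least 75% with every replicate also reaching 75%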;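 also: 0% = median of neutral control wells and 100% = pilot-screen positive control compound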
MITF TRPM1 inh: reduces MITF-dependent TRPM1 promoter luciferase signal; inhibition, % at 12.5 µM; 0.83% of 330,000 active; SK-MEL-5 TRPM1 promoter luciferase, 24 h; AID 488899;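 active = mean inhibition across replicates of 60% or more, whatever share of single replicates reaches that level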
Peg3 promoter: inhibitors of Peg3 promoter. HeLa PEG-Prom luciferase reporter, luminescence, overnight. inhibition, % at 20 µM. 1.7% of 360,000 active;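 active = inhibition of at least 50% at 20 µM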
EBV LMP1 NFkB: Epstein-Barr LMP1 NF-kappaB reporter inhibition; inhibition, % at 12.5 µM; LMP1-induced NF-kappaB luciferase reporter cells, luminescence; 0.69% of 350,000 active; in the data active = inhibition above about 41%;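 also: 0% = neutral control wells and 100% = reference inhibitor control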
CF NFkB block: blocks PAF-induced NF-kB reporter in cystic fibrosis cells; KKLEB NF-kB-GFP reporter, GFP fluorescence overnight; inhibition, % at 5 µM; 0.86% of 360,000 active;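 active = at least 50% inhibition at 5 µM, scaled per plate between neutral and stimulator controls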;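 also: PAF is a Pseudomonas aeruginosa culture filtrate used as stimulus; plate controls were PAF-stimulated DMSO wells for no effect and unstimulated DMSO wells for full effect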
Starred values were filed as active, the others as inactive; nt = no result given; ! = not confirmed by another sample. The list is not random: actives were taken first. Their share in the collection is about 2.9%.

SMILES | KKLEB tox | Shn3 inh set2 | MITF TRPM1 inh | Peg3 promoter | EBV LMP1 NFkB | CF NFkB block
O=C1c2ccccc2C(=O)N1C1CCCCC1 | -4 | -5 | -4 | -5 | 1 | 6
Oc1ccc(N=Nc2c(O)ccc3ccccc23)cc1 | 28 | 23 | -3 | -149 | -8 | -25
O=C1C(=C2CCCCC2)SC(=S)N1Cc1ccco1 | -14 | -8 | 11 | 31 | 44* | 2
CCCCCC(=O)N(O)C1CC(=O)N(c2ccccc2)C1=O (centres undefined) | -8 | 4 | 1 | 37 | 23 | 14
O=C1N[C@@H](Cc2c[nH]c3ccccc23)COC(=O)[C@H](Cc2ccc(F)cc2)C/C=C\C[C@H]1CC(=O)N(CCO)Cc1ccccc1 | 7 | 2 | -14 | 24 | 43* | -15
COc1ccc(C(=O)N/C(=C\c2ccc(-c3cccc([N+](=O)[O-])c3)o2)C(=O)NCCCN2CCOCC2)cc1 | -14 | -21 | nt | 6 | 5 | -42
CCOC(=O)c1nnc(-c2ccccc2)nc1Sc1ccccc1Cl | -6 | -3 | 15 | 51* | 16 | 31
COc1cc(C(=O)N2CCCCC2c2cc(C(=O)NCc3cccnc3)no2)cc(OC)c1C (centres undefined) | 10 | 55 | nt | 7 | nt | 3
COc1ccc(/C=N/Nc2cc(C)nc3c(C)cccc23)cc1 | -5 | -4 | 79* | 111* | -4 | -58
O=C(Nc1cc([N+](=O)[O-])ccc1Cl)C(Sc1ccccc1)c1ccccc1 (centres undefined) | -1 | 9 | 4 | 28 | -10 | 5
Cc1csc(N/N=C/c2ccccc2F)n1 | 0 | -82 | -51 | -258 | 87* | 4
Cc1ccc2nc(-c3ccc(SCC(=O)Nc4nnc(C)s4)nc3)[nH]c2c1 | 5 | -24 | -3 | 99* | -11 | -16
Nc1cc2nsnc2cc1Br | -1 | 72 | 70* | 41 | 2 | 37
CCOC(=O)c1ccc(-c2ccc(/C=C(\C#N)C(=O)NCc3cccs3)o2)cc1 | 4 | 16 | 45 | 72* | -9 | 2
O=C(Nc1ccc(Br)cc1F)c1nc[nH]c1C(=O)N1CCc2ccccc2C1 | 6 | 6 | nt | -11 | 1 | -35
CC(=O)Nc1ccc(CN(C)c2c(C)nc3ccc(C(=O)NCCCN4CCCC4=O)cn23)cc1 | 8 | -13 | nt | 0 | nt | -13
Cn1c2c(c(=O)n(C)c1=O)C(C(F)(F)F)(C(F)(F)F)N=C(c1ccc(Cl)cc1)N2 | -50 | 81* | 72* | 48 | 7 | 67*
Cc1ccc(-c2ccc3c(c2)O[C@H](CN(C)C(=O)Nc2ccc(C(F)(F)F)cc2)[C@H](C)CN([C@H](C)CO)S3(=O)=O)cc1 | -4 | -8 | nt | 20 | nt | -23
O=C(CN1CCOCC1)Nc1nc(-c2ccccc2)cs1 | 1 | 7 | 2 | -30 | -3 | -11
CC(C)(C)c1nc(NCCN2CCOCC2)c2nnn(Cc3ccccc3Cl)c2n1 | -2 | 84* | 22 | 21 | 8 | 26
CC(C)Nc1nc(NCCOc2ccccc2Cl)c2sc(-c3ccccc3)cc2n1 | -6 | 72 | nt | 36 | nt | 38
Cc1onc(-c2ccccc2)c1C(=O)N/N=C/c1ccc([N+](=O)[O-])s1 | 1 | -1 | 65* | 25 | 5 | -15
C=CCNC(=S)N/N=C(\C)c1ccccn1 | -19 | 91* | 59 | 75* | 80* | 20
COc1ccc2cc(C(=O)Nc3ccc(S(N)(=O)=O)cc3)sc(=O)c2c1OC | 6 | 0 | -6 | 79* | 6 | -2
CCN(CC)C(=O)[C@H]1C[C@H](CC(=O)NCC23CC4CC(CC(C4)C2)C3)C(=O)N2CCc3c([nH]c4ccc(Cl)cc34)[C@]12C | -6 | 22 | 12 | 59* | -6 | 25
SMILES | KKLEB tox | Shn3 inh set2 | MITF TRPM1 inh | Peg3 promoter | EBV LMP1 NFkB | CF NFkB block
CCC(=O)NC(c1ccccc1OC)c1ccc2cccnc2c1O (centres undefined) | -2 | 89* | 66* | 47 | 65* | -9
CC1(C)Cc2c(sc3c2c(=O)n(Cc2ccccc2)c2nncn32)CO1 | 2 | 7 | -5 | 3 | 54* | 4
CC(C)C(CCNC1CCN(C)CC1)c1ccc(Cl)cc1 (centres undefined) | -23 | 11 | 90* | 100* | -23 | 16
COc1ccc2cc(C#N)c(N3CCN(C(=O)c4ccccc4C)CC3)nc2c1 | -14 | 14 | -8 | 20 | 6 | 13
CCS(=O)(=O)c1ncc(Cl)c(C(=O)Nc2ccc(S(=O)(=O)N3CCCC(C)C3)cc2)n1 (centres undefined) | -109* | 98* | 104* | 105* | 21 | 97*
COc1ccc(F)cc1CSc1nnnn1-c1ccc(O)cc1 | 6 | 32 | 10 | 17 | -6 | 4
CCOC(=O)[C@H]1[C@H]2COc3ccc(Br)cc3[C@H]2N2C(=O)CN(Cc3ccc(C)cc3)C(=O)[C@@]12C | -9 | 1 | 1 | 23 | -1 | 20
CN(Cc1ccccc1)c1nc(N)c([N+](=O)[O-])c(NCc2ccccc2)n1 | 1 | 10 | -3 | 38 | 72* | -18
C#CCOCCOCCOCCNc1nc(N2CCN(C(=O)CCCCCCCCCCNC(=O)[C@H](CO)n3cc(CCCSC)nn3)CC2)nc(N2CCN(C(=O)CCCCCCCCCCNC(=O)[C@H](CCCN=C(N)N)n3cc(C[C@@H](C)CC)nn3)CC2)n1 | 8 | 10 | 89* | 0 | 0 | 20
CCN1CCN(Cc2ccc(NC(=O)c3cc(NC(=O)c4cc5cccc(OC)c5o4)cc(OC)c3)cc2C(F)(F)F)CC1 | -53*! | 99* | 18 | 104* | -103 | 55*!
COc1ccc(N(C)S(=O)(=O)c2cccc(C(=O)NC3CCCC3)c2)cc1 | 8 | 32 | 6 | 15 | 8 | -20
CC(=O)OCC(=O)[C@@]1(OC(C)=O)[C@@H](C)C[C@H]2[C@@H]3C[C@H](F)C4=CC(=O)C=C[C@]4(C)[C@@]3(F)[C@@H](O)C[C@@]21C | 31 | 14 | -16 | -5 | 10 | 77*
Cc1ccc(-c2nn(-c3ccccc3)cc2CO)cc1 | 5 | -53 | -63 | -263 | 0 | -2
CCc1nc(N)nc(N)c1-c1ccc(Cl)c(N=[N+]=[N-])c1 | -19 | 81*! | 31 | 14 | 1 | 17
c1ccc(Nc2ccccn2)cc1 | 3 | -4 | -11 | -10 | -9 | 9
O=C1NC(Cc2ccc(O)cc2)c2nc3ccc(F)cc3c(=O)n2-c2ncccc21 (centres undefined) | -23 | -14 | nt | 9 | 1 | 14
C[C@H](O)[C@@H]1CN2CCc3c([nH]c4ccccc34)[C@@H]2C[C@@H]1N(C)C(=O)Nc1ccc(F)cc1 | -7 | 9 | nt | -1 | -8 | 1
COc1ccc(CN2CCC3CC2c2cc(-c4cccc(C)c4)ccc23)cc1 (centres undefined) | -5 | 7 | -2 | 1 | 4 | 10
C/C(=N\NC(=O)c1ccccc1-n1cccc1)c1ccccn1 | -3 | 93* | nt | 39 | 8 | -18
Cc1ccc(Nc2c(-c3ccccn3)nc3ccc(C)cn23)cc1 | -14 | 95* | 70* | 12 | 28 | 13
